Only some compounds are listed: those with a hit (about 19% of all), similar ones and a draw of the others.
KB-3-1 cytotox: qHTS assay for MDR1-selective chemotherapeutics: Primary screen using the parental adenocarcinoma cell KB-3-1; AID 1347075, 2019; KB-3-1 viability, CellTiter-Glo ATP luminescence, 72 h; 400,000 tested, 1.4% active; Potency, µM (top dose mostly 46.1 µM), usual class: cytotoxic; also: nearly all actives have a fitted effect of over 60% in size
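Cells are dispensed, compounds pinned in, plates held at 37 °C for 72 h, then CellTiter-Glo is added and luminescence read after 10 minutes. Cell line: parental KB-3-1 in phenol-red-free DMEM, 10% FBS.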
HT1080 IDH1KD tx: qHTS for induction of synthetic lethality in tumor cells producing 2HG: qHTS for the HT-1080-IDH1KD cell line | HT-1080 IDH1 knockdown viability, ATP luminescence, 48 h | Potency, µM (doses to about 46.1 µM), usual class: cytotoxic | 360,000 tested, 2% active
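Using the IDH1-knockdown HT-1080 line run in the same batch and compound series as the NT line, viability after 48 h at 37 °C was determined by CellTiter-Glo luminescence and expressed as % activity.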
TDP1 cell CPT: qHTS for Inhibitors of human tyrosyl-DNA phosphodiesterase 1 (TDP1): qHTS in cells in presence of CPT. 420,000 tested, 12% active. chicken DT40 Tdp1-/-;hTDP1 cells + 20 nM CPT, ATP luminescence, 48 h. Potency, µM (doses to about 46.2 µM), most hits filed as inhibitors; also: nearly all actives have a fitted effect of over 55% in size
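Chicken DT40 Tdp1-/- cells complemented with human TDP1, 400 cells/well, exposed to compounds plus 20 nM camptothecin for at least 48 h at 37 C; viability read as ATP content by CellTiter-Glo luminescence.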
DT40 TDP1 no CPT: qHTS for Inhibitors of human tyrosyl-DNA phosphodiesterase 1 (TDP1): qHTS in cells in absence of CPT | 420,000 tested, 15% active | AID 686978, 2013 | Potency, µM (series often up to 46.2 µM), most hits filed as inhibitors | DT40 Tdp1-/- hTDP1 cells, no CPT, ATP luminescence, 48 h; also: nearly all actives have a fitted effect of over 55% in size
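Cells were dispensed at 400 per well, compounds added by pin tool, plates incubated ≥48 hr at 37 °C, then CellTiter-Glo added for 30 min at room temperature before luminescence reading. Line: DT40 Tdp1-/- complemented with hTDP1; camptothecin omitted.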
KB-V1 cytotox: qHTS assay for MDR1-selective chemotherapeutics: Primary screen using the drug-selected MDR subline cells KB-V1. Potency, µM (highest dose often 46.1 µM), hits mostly cytotoxic. KB-V1 MDR cells viability, CellTiter-Glo, 72 h. 400,000 tested, 3.4% active; also: nearly all actives have a fitted effect of over 60% in size
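KB-V1 cells (P-gp-expressing MDR subline of KB-3-1) in phenol-red-free DMEM with 10% FBS were exposed to library compounds over a concentration series for 72 h at 37 degrees C. Viability read by CellTiter-Glo luminescence; concentration-effect curves fitted after normalization.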
HT1080NT lethal: qHTS for induction of synthetic lethality in tumor cells producing 2HG: qHTS for the HT-1080-NT fibrosarcoma cell line; HT-1080-NT fibrosarcoma viability, CellTiter-Glo ATP luminescence, 48 h; Potency, µM (top dose mostly 46.1 µM), most hits filed as cytotoxic; 360,000 tested, 1.6% active; AID 686970, 2013;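 also: NT is the 2HG producing partner of a matched IDH1 knockdown line; nearly all actives have a fitted effect of over 55% in size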
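HT-1080-NT; 750 cells/well; 5% FBS RPMI; 48 h compound, 37 degrees C; CellTiter-Glo luminescence; curve fitting and curve-class assignment.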
A number is an active result; n = inactive; u = inconclusive; x = no result given; [ ] = dose if it differs, or a comment. Calls follow the shape of the dose curve; as a rule, active = well fitted curve in the direction sought with a large enough effect; inconclusive = small, poorly fitted or top-dose-only effect, or another doubt; inactive = no such curve, though single readings can be large; an effect the other way counts as inactive or inconclusive.

SMILES	KB-3-1 cytotox	HT1080 IDH1KD tx	TDP1 cell CPT	DT40 TDP1 no CPT	KB-V1 cytotox	HT1080NT lethal
Cc1ccc(NC(=O)c2cc(S(=O)(=O)NC3CCCCC3)ccc2F)cc1Cl	x	x	23.1µM	20.6µM	x	x
CCOC(=O)c1c(NC(=O)c2ccc(S(=O)(=O)N3CCOCC3)cc2)sc2c1CCN(C(C)C)C2	n	u	u	8.2µM	n	n
COc1ccc(NC(=O)CSc2ccccn2)cc1OC	n	n	n	n	n	n
O=C(Nc1ccc(Oc2cccnc2)cc1)C1CCN(Cc2cc(Cl)ccc2O)CC1	16µM	u	8.2µM	13µM	u	u
COc1ccc(C(C[N+](=O)[O-])C2(c3ccc(OC)c(OC)c3)C(=O)c3ccccc3C2=O)cc1 (stereo unspecified)	u	20.6µM	u	4.11µM	u	u
CO	x	x	n	n	x	x
COc1ccc(-c2nnnn2-c2ccccc2OC)cc1	u	u	u	u	13µM	u
Fc1cccc(CSc2ccc3nnc(-c4cccnc4)n3n2)c1	n	n	u	16.4µM	u	n
Cc1cc(C=C2C(=O)CCCC2=O)c(C)n1-c1ccccc1	n	n	n	u	n	n
COc1ccc(N2CCN(C(=O)c3cccc(NC(=O)c4nsc5ccccc45)c3)CC2)cc1	n	x	15µM	12µM	n	x
CCOC(=O)N1CCN(c2nc(-c3cccs3)nc3ccccc23)CC1	n	n	23.1µM	14.6µM	u	n
O=C1CCSc2ccc(Cl)cc2N1Cc1cccc(Cl)c1	n	n	u	21µM	n	n
CC1=C(c2ccc(Cl)cc2)S(=O)(=O)N=C1N1CCN(c2cccc(C)c2)C(C)C1 (stereo unspecified)	x	x	5.17µM	5.17µM	x	x
O=C1C2=C(Nc3ccccc3SC2c2c(F)cccc2Cl)c2ccccc21 (stereo unspecified)	n	x	15µM	u	n	x
COc1ccccc1NC(=O)CN1CCN(CC(=O)Nc2ccc(OC)c(OC)c2)CC1	n	n	n	n	n	n
Cc1ccc(NC(=O)C(=O)NCC(c2cccnc2)N2CCN(C)CC2)cc1 (stereo unspecified)	n	x	n	n	u	x
COc1cccc(-c2cc(C(=O)Nc3cc(OC)c(OC)c(OC)c3)no2)c1	u	u	12µM	9.2µM	3.7µM	u
O=S(=O)(Nc1cccc2ncccc12)c1cccc(C(F)(F)F)c1	n	n	u	9.2µM	n	n
COc1ccc(-c2cn3cc([N+](=O)[O-])ccc3n2)cc1OC	n	n	u	u	n	n
CC(SCc1ccc(C(=O)O)o1)c1ccc(C(=O)O)o1 (stereo unspecified)	n	n	n	n	n	n
Cc1ccc(NC(=O)c2cccs2)cc1S(=O)(=O)Nc1cccc(Cl)c1	n	n	n	u	n	n
COc1cc(N2CCCC2)ccc1[N+](=O)[O-]	n	n	n	n	n	n
COc1ccc(-c2cc(C(=O)c3c(N)n(C)c(=O)n(C)c3=O)c3ccccc3n2)cc1OC	n	n	n	n	n	n
Cc1ccccc1N1CCN(CCCN2C(=O)CC(=C(c3ccccc3)c3ccccc3)C2=O)CC1	n	u	u	23.1µM	n	n
CCCCCCn1c(CN2CCCCC2CC)nc2c1c(=O)n(C)c(=O)n2C (stereo unspecified)	n	n	23µM	13µM	n	n
O=C(Nc1ccccc1)c1ccccc1NC(=O)[C@H]1CCCC[C@H]1C(=O)O	n	n	n	n	n	n
C=CCn1c(O)c(N=NC(=S)Nc2ccccc2F)c2cc(S(=O)(=O)N3CCOCC3)ccc21	u	u	0.731µM	0.731µM	u	u

High-throughput results: PubChem BioAssay, National Center for Advancing Translational Sciences (NCATS)
